Test results taken from PubChem BioAssay.
Active and inactive are the calls of the source.

Legend:
[1] = tested on: PRMT1 (protein arginine N-methyltransferase 1); test: PRMT1 binders on small-molecule microarrays, primary screen, biochemical, small-molecule microarray, 635 nm fluorescence (AID 1088); settings: small-molecule microarray binding, higher = more signal;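 note: binding of Prmt1 protein to compounds spotted on small-molecule microarray slides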
[2] = yeast growth modulation, basal conditions, primary screen, YJM789 clinical isolate, OD600, 24 h (AID 1089);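 note: growth of clinical yeast isolate S. cerevisiae YJM 789 seeded 1000 cells per well; test concentration not given here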; settings: S. cerevisiae YJM789 growth, higher = more signal, called active from +8 up or from −8 down
[3] = fission yeast growth modulation, primary screen, strain 972, OD600, 24 h, no modulator (AID 1090);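 note: basal condition with compound alone and no growth modifier present; test concentration not given here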; settings: S. pombe 972 growth, higher = more signal, called active from +8 up or from −8 down
[4] = S. cerevisiae growth modulation with rapamycin, primary screen, strain BY4716, OD600, 96 h (AID 1091); settings: higher = more signal, called active from +8 up or from −8 down; note: test concentration not given here
[5] = biological target: Torsin-1A-interacting protein 2 (Homo sapiens) (UniProt Q8NFQ8); test: LULL1 binders on small-molecule microarray, primary screen, cell lysate, human LULL1 lysate, 635/667 nm fluorescence (AID 1092); settings: hLULL1 lysate binding, 635 nm fluorescence, higher = more signal;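 note: probe is lysate of COS7 cells overexpressing human LULL1; score merges per-feature 667 nm fluorescence with signal-to-noise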
[6] = E. coli growth modulation, two-sided OD650, primary screen, E. coli filamentation project, strain DRC41, 24 h (AID 1093); settings: OD650, 24 h, higher = more signal, called active from +8 up or from −8 down;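 note: MC1000 strain lacking acrAB efflux and sulA so SOS filamentation is blocked; test concentration not given here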
[7] = small-molecule microarray binders of probe aLefty2, primary screen, biochemical, biotinylated probe, 635/667 nm fluorescence (AID 1094); settings: higher = more signal;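 note: score merges spot fluorescence near 667 nm with spot signal-to-noise ratio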
[8] = tested on: Noggin (protein binding on small-molecule microarray); test: Noggin binders on small-molecule microarray, primary screen, biochemical, 635/667 nm fluorescence (AID 1095); settings: 635 nm fluorescence, higher = more signal;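 note: score merges 667 nm feature fluorescence with signal to noise over triplicate slides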
[9] = biological target: Neurogenic locus notch homolog protein 3 (Homo sapiens) (UniProt Q9UM47); test: NOTCH3 binders on small-molecule microarray, primary screen, biochemical, 635/667 nm fluorescence (AID 1096); settings: NOTCH3 binding, 635 nm fluorescence, higher = more signal
[10] = small-molecule microarray binders of probe aEGFR, primary screen, biochemical, biotinylated probe, 635/667 nm fluorescence (AID 1097); settings: higher = more signal;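 note: probe is a biotinylated anti-EGFR antibody binding compounds printed on slides; score combines fluorescence near 667 nm and signal to noise of each spot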
[11] = tested on: Plasmodium falciparum Sir2 (PF13_0152, Sir2A); test: pfSir2 binders on small-molecule microarrays, primary screen, biochemical, small-molecule microarray, 635 nm fluorescence (AID 1098); settings: small-molecule microarray binding, fluorescence 635 nm; higher = more signal;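 note: score merges spot fluorescence intensity with its signal-to-noise ratio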
[12] = small-molecule microarray binders of probe aDKK1, primary screen, biochemical, biotinylated probe, 635/667 nm fluorescence (AID 1099); settings: higher = more signal;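 note: score merges 667nm spot fluorescence with signal to noise across triplicate slides; reference of the scale not given here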
[13] = small-molecule microarray binders of probe aCHRDL2, primary screen, biochemical, biotinylated probe, 635/667 nm fluorescence (AID 1100); settings: higher = more signal
[14] = splicing luciferase reporter signal modulators, primary screen, spliceosome inhibition project, cell-based, HEK293, splice +/- reporter (AID 1101); settings: luminescence, 24 h, higher = more signal, called active from +8 up or from −8 down;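 note: HEK293 cells carrying a splicing-competent luciferase reporter gene; test concentration not given here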
[15] = biological target: Fibroblast growth factor 10 (Homo sapiens) (UniProt O15520); test: FGF10 binders on small-molecule microarrays, primary screen, biochemical, small-molecule microarray, 635 nm fluorescence (AID 1102); settings: FGF10 binding, fluorescence 635 nm, higher = more signal
[16] = tested on: glycogen synthase kinase-3 (GSK3A per assay name; protocol says GSK3B); test: GSK3 binders on small-molecule microarrays, primary screen, biochemical, small-molecule microarray, 635 nm fluorescence, GSK3A (AID 1103); settings: small-molecule microarray binding, fluorescence 635 nm; higher = more signal; note: the record names both GSK3A and GSK3B
[17] = biological target: Epidermal growth factor receptor (Homo sapiens) (UniProt P00533); test: EGFR binders on small-molecule microarrays, primary screen, biochemical, small-molecule microarray, 635 nm fluorescence (AID 1104); settings: EGFR binding, higher = more signal;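 note: score merges 667 nm emission intensity with spot signal to noise over triplicate slides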
[18] = biological target: Follistatin-related protein 3 (Homo sapiens) (UniProt O95633); test: FSTL3 binders on small-molecule microarrays, primary screen, biochemical, small-molecule microarray, 635 nm fluorescence (AID 1105); settings: FSTL3 binding, higher = more signal;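 note: score merges emission near 667 nm and signal to noise per printed spot across three slides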
[19] = biological target: Dickkopf-related protein 1 (Homo sapiens) (UniProt O94907); test: DKK1 binders on small-molecule microarrays, primary screen, biochemical, small-molecule microarray, 635 nm fluorescence scan (AID 1106); settings: DKK1 binding, higher = more signal;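 note: score merges emission near 667 nm with signal to noise over three replicate slides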
[20] = tested on: Inhibin beta A chain (activin A); test: INHBA (activin A) binders on microarrays, primary screen, biochemical, small-molecule microarray, 635 nm fluorescence scan (AID 1107); settings: small-molecule microarray binding, higher = more signal;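 note: mouse activin A protein probed at 4.33 µg/mL on printed slides; score merges bound-protein fluorescence near 667 nm with spot signal-to-noise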

Torsin-1A-interacting protein 2 (Homo sapiens), sequence (Q8NFQ8 whole entry, looked up): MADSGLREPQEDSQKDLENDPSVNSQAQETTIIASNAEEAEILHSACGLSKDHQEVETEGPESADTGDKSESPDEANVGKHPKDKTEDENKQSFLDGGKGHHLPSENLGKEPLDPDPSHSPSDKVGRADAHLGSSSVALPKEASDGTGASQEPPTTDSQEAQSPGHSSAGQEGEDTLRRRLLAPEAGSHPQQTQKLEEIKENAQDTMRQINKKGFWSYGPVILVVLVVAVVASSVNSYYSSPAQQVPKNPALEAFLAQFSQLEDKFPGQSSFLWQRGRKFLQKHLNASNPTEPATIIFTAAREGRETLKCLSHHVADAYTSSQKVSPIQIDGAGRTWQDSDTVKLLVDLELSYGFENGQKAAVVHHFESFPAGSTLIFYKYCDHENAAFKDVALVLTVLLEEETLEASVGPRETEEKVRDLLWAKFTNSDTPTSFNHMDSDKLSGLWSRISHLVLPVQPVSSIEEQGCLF
Follistatin-related protein 3 (Homo sapiens), sequence (O95633 whole entry, looked up): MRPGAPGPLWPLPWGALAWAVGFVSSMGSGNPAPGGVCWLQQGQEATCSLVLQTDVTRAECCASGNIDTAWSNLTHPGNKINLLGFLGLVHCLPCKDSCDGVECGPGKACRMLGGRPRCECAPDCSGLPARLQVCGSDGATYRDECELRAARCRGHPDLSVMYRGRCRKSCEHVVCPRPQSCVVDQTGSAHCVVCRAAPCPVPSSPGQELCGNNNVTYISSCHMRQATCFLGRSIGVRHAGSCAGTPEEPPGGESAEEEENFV
Epidermal growth factor receptor (Homo sapiens), sequence (P00533 whole entry, looked up): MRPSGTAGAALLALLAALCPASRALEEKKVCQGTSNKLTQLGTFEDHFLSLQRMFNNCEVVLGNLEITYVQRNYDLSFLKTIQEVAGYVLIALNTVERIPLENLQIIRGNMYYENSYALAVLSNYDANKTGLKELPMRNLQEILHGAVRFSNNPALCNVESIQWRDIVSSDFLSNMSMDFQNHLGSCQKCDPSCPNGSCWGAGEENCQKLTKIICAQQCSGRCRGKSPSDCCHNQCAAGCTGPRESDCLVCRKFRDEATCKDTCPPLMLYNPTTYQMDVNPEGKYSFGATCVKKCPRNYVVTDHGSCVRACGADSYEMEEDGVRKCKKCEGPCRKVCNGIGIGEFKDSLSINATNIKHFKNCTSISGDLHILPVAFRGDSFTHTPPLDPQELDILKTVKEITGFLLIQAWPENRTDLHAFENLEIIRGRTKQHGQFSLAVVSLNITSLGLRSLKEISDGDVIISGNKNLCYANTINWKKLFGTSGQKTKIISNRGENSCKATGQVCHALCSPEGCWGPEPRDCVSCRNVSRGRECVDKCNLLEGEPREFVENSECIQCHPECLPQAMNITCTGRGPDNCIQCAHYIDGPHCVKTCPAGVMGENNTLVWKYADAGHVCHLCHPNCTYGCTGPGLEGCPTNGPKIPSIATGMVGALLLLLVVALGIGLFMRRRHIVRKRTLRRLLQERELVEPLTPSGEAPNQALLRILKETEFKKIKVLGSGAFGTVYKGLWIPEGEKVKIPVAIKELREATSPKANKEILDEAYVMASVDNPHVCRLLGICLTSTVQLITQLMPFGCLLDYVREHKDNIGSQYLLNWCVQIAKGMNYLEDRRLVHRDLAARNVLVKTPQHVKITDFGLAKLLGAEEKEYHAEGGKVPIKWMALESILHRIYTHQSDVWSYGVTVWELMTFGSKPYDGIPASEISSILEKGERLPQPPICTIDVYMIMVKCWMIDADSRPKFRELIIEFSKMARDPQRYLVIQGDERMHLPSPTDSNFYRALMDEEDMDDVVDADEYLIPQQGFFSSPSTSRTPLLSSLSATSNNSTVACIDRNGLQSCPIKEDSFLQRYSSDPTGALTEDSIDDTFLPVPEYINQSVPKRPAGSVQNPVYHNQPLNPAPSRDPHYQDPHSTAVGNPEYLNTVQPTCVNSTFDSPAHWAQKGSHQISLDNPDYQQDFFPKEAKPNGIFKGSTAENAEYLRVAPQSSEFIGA
Dickkopf-related protein 1 (Homo sapiens), sequence (O94907 whole entry, looked up): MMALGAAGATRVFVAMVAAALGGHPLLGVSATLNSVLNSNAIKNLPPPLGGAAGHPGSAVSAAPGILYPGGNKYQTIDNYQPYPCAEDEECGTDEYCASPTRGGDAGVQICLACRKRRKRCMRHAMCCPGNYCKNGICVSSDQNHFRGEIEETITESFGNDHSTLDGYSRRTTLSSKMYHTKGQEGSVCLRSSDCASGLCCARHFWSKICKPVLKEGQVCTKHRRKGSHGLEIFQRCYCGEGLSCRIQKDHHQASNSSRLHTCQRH
Neurogenic locus notch homolog protein 3 (Homo sapiens), sequence (Q9UM47 whole entry, looked up): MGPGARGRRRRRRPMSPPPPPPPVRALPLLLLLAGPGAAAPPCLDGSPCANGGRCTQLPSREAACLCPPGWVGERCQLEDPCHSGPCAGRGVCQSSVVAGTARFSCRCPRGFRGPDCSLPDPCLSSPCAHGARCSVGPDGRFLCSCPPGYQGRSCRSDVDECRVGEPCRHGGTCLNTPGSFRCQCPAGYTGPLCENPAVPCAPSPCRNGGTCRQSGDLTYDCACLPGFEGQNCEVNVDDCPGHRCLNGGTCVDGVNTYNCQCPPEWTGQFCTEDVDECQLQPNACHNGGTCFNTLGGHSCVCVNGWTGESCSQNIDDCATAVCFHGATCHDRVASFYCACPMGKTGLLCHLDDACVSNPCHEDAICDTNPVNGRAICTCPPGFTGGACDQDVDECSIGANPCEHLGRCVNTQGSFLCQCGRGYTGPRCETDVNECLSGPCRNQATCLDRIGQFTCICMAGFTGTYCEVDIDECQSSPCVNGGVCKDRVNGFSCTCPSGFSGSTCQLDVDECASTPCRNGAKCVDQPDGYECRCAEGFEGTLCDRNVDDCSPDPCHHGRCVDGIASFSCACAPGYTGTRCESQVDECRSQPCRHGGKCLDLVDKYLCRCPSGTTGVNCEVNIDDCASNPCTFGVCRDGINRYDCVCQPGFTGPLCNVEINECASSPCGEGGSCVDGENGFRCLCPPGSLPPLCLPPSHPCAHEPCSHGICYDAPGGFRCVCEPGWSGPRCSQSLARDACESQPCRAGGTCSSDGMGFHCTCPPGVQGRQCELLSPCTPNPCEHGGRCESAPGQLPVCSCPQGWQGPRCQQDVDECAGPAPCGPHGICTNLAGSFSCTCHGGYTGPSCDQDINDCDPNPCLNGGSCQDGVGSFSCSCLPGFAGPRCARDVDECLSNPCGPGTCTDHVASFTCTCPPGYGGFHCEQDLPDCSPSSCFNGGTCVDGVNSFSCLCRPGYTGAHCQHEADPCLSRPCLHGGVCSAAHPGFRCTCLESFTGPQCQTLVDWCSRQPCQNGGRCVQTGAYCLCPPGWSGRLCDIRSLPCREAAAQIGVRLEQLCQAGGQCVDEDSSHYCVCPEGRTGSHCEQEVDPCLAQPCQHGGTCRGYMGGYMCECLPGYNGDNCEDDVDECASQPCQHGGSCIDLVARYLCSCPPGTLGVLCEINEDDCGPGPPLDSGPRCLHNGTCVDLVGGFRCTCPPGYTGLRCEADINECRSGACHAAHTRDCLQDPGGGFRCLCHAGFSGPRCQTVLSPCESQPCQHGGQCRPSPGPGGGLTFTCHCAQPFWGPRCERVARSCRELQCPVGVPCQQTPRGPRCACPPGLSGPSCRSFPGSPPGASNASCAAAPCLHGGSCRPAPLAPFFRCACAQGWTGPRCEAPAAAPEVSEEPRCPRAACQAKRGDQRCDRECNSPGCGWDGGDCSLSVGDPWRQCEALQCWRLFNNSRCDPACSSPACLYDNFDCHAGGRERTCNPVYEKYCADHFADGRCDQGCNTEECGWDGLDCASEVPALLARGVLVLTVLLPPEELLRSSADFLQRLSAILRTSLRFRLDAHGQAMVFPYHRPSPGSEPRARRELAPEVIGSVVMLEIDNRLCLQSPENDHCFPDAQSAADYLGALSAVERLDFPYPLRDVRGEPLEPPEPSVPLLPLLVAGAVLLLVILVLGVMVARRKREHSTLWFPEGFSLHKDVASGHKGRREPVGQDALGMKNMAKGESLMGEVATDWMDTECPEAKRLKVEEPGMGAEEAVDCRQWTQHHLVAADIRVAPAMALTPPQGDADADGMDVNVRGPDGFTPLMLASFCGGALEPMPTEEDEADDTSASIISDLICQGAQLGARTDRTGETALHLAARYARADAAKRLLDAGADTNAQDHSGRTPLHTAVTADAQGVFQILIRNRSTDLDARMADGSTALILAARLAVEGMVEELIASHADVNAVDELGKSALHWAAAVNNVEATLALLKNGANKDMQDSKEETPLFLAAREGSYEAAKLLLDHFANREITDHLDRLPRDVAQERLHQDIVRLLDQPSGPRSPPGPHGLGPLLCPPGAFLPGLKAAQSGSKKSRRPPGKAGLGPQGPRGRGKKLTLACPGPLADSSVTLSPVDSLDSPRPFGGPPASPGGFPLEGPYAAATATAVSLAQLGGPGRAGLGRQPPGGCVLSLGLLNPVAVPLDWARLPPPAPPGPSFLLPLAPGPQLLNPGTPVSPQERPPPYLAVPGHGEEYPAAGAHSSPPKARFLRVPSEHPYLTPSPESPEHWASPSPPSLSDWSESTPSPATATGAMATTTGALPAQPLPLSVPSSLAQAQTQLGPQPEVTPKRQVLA
Fibroblast growth factor 10 (Homo sapiens), sequence (O15520 whole entry, looked up): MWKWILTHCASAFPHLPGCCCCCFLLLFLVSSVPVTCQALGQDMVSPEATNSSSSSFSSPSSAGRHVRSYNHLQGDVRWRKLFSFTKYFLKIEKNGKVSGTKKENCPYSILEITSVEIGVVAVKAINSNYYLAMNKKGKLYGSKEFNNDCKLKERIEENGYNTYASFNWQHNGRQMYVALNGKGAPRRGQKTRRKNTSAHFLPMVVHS

| Structure (SMILES) | composite z-score [1] | z-score [2] | z-score [3] | z-score [4] | composite z-score [5] | z-score [6] | composite z-score [7] | composite z-score [8] | composite z-score [9] | composite z-score [10] | composite z-score [11] | composite z-score [12] | composite z-score [13] | z-score [14] | composite z-score [15] | composite z-score [16] | composite z-score [17] | composite z-score [18] | composite z-score [19] | composite z-score [20] |
| --- | --- | --- | --- | --- | --- | --- | --- | --- | --- | --- | --- | --- | --- | --- | --- | --- | --- | --- | --- | --- |
| CO[C@@H]1COC(=O)[C@H](COCc2ccccc2)NC(=O)CC=C[C@@H](C)[C@H](OC)COC(=O)[C@H](COCc2ccccc2)NC(=O)CC=C[C@H]1C | 0.0472 | 0.982 (inactive) | -0.371 (inactive) | 0.921 (inactive) | -0.0267 | -0.405 (inactive) | -0.226 | 0.63 | -0.511 | -0.0605 | -0.23 | -0.466 | -0.942 | -0.923 (inactive) | 0.168 | 0.376 | 0.48 | 0.424 | 0.96 | 1.51 |
| C[C@@H]1CC[C@H]2C(=O)N3[C@@H](CC[C@@H](C)[C@@H]3c3cccc(N4CCOCC4)c3)C(=O)N2[C@H]1c1cccc(Br)c1 | 0.969 | -0.586 (inactive) | -3.26 (inactive) | -1.19 (inactive) | 1.6 | 0.732 (inactive) | 0.075 | 0.964 | 0.981 | 0.161 | 1.1 | 0.113 | 0.26 | 0.0479 (inactive) | 0.695 | 0.989 | 0.31 | 0.53 | 0.327 | 0.6 |
| C=CC[C@@]1(C(=O)NCC(O)CO)N=C(c2ccc(OCCCO)cc2)O[C@@H]1c1ccccc1CN=[N+]=[N-] (stereo not given in full) | 1.18 | -0.785 (inactive) | -1.42 (inactive) | -1.04 (inactive) | 3.84 | 1.52 (inactive) | -0.147 | -0.265 | -0.216 | -0.152 | 1.52 | -0.0775 | 1.08 | -0.155 (inactive) | 0.0349 | -1.33 | -0.83 | -0.884 | -1.45 | 0.242 |
| CCN1C(C)=C(C(=O)OC)[C@@H](c2ccccc2)N2C(=O)[C@@]3(C(=O)OC)O[C@@]12[C@@H]1C(=O)N(C)C(=O)[C@@H]13 | 0.962 | -0.444 (inactive) | -0.76 (inactive) | 1.74 (inactive) | 1.44 | -0.0517 (inactive) | -0.122 | 0.584 | 0.333 | 0.0692 | 0.736 | -0.0561 | -0.45 | -0.997 (inactive) | 1.25 | 0.622 | 0.471 | 1.41 | 1.1 | 0.613 |
| O=[N+]([O-])c1ccc(C[n+]2ccc3ccc(O)cc3c2)o1 | 0.536 | -0.0384 (inactive) | -7.09 (inactive) | -0.5 (inactive) | 0.803 | -2.03 (inactive) | -0.155 | -0.147 | 0.791 | -0.0867 | 0.595 | 0.174 | -0.144 | -0.0287 (inactive) | 0.297 | 0.314 | 0.219 | 0.42 | 0.0242 | 0.618 |
| [N-]=[N+]=NCc1ccccc1C[C@]1(C(=O)N2CCCCC2)N=C(c2ccc(OCCCO)cc2)O[C@H]1c1ccccc1CN=[N+]=[N-] | 1.55 | 0.551 (inactive) | 0.118 (inactive) | 8.36 (active) | 3.35 | -0.004 (inactive) | -0.0041 | 0.686 | 1.14 | -0.0703 | 0.751 | 0.518 | 0.885 | 0.324 (inactive) | 0.924 | 0.65 | -0.107 | 0.556 | -0.531 | 0.212 |
| CCCC=C(CCC)[C@@H](NC(=O)c1ccccc1)c1ccccc1 | -0.732 | 0.0874 (inactive) | -0.272 (inactive) | 0.912 (inactive) | 0.446 | -0.494 (inactive) | -0.0446 | -0.96 | -0.177 | -0.0828 | -0.597 | 0.712 | 1.07 | -0.0542 (inactive) | -0.0829 | -1.87 | -0.292 | -0.501 | -0.0056 | 1.16 |
| Cc1ccc(S(=O)(=O)N2[C@@H](c3ccccc3)C(C(=O)O)=CC[C@H]2c2ccccc2)cc1 | -0.116 | -0.12 (inactive) | -0.422 (inactive) | 0.0034 (inactive) | 3.4 | -1.76 (inactive) | -0.0096 | -0.208 | 0.622 | 0.0731 | 0.0714 | 0.153 | 0.431 | -0.258 (inactive) | 0.476 | -0.0481 | 0.197 | 0.169 | -0.454 | 0.512 |
| CC(=O)Nc1ccc([C@H]2[C@H](C)CC[C@H]3C(=O)N4[C@@H](CC[C@@H](C)[C@@H]4c4ccc(NC(C)=O)cc4)C(=O)N32)cc1 | 1.53 | 0.817 (inactive) | -0.789 (inactive) | -0.145 (inactive) | 1.63 | 0.987 (inactive) | -0.185 | 0.651 | 0.897 | 0.107 | 0.75 | 0.368 | -0.286 | 0.209 (inactive) | 1 | 1.17 | 0.168 | 0.845 | 0.759 | 0.213 |
| CC(C)N1CC=CC23O[C@@H]4/C=C\CCCOC(=O)C4[C@H]2C(=O)N(CCO)[C@@H]3C1=O (stereo not given in full) | 0.885 | -1.92 (inactive) | -3.04 (inactive) | -1.77 (inactive) | 1.95 | 3.25 (inactive) | -0.0766 | -0.715 | -0.0811 | -0.173 | 1.01 | 0.155 | 0.677 | -1.84 (inactive) | -0.363 | -0.456 | -1.02 | -0.516 | -1.08 | 1.45 |
